HSF1 inh – HSF1 inhibition. activity change, negative = inhibition, % at 7.5 µM (by protocol). AID 2098. NIH3T3-HGL HSE-luciferase, MG132-induced, luminescence 8 h; hits give low values. hit rate 0.77% among 300,000;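 active means more than half of replicate wells show activity change below -50%, luminescence cut by over half; inconclusive means some wells, but at most half, below -50%; inactive means no replicate well below -50%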;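 further: luciferase reports HSF-1 transcriptional activity via heat shock element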
Platelet DG rel – modulates dense granule release in human platelets; human platelet-rich plasma, SFLLRN dense granule ATP release, luminescence; inhibition, %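 (compounds screened at 7.5 µM in platelet-rich plasma)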; hit rate 0.22% among 300,000;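 active means mean replicate score, as percent of positive control, at or above 50; inconclusive means mean below 50 but at least one replicate at or above 50; inactive means mean and every replicate below 50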
dFosB activator – activators of mouse delta FosB homodimer. P13346. purified delta FosB, TAMRA-CDK5 oligo fluorescence polarization; percent of positive-control signal above neutral wells. activation, % at 25 µM. hit rate 0.99% among 340,000. AID 493131;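 active means mean activation above about 17%, with every replicate also reaching it, limit read from the data, passing the limit was not always enough; inconclusive means only one of the two conditions met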
Target sequence (P13346 whole entry, looked up): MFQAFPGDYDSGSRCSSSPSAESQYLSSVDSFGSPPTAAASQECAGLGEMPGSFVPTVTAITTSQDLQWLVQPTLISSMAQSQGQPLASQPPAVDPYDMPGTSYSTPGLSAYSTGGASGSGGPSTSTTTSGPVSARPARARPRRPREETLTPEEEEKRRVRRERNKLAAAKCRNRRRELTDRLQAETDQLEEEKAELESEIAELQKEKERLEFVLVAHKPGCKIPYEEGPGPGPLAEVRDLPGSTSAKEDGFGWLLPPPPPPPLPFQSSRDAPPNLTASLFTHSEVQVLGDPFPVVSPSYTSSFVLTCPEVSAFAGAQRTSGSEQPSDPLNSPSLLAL
HSF-1 act – increases HSF-1 driven luciferase reporter signal | hit rate 1.7% among 300,000 | NIH3T3-HGL HSF-1 luciferase reporter, MG132, 8 h; 100% = twice DMSO control signal | AID 504408 | activation, % at 9 µM;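 active means mean replicate activation of at least 50% with a set share of replicates each reaching 50%; inconclusive means only one of those two conditions met; inactive means mean below 50% and too few replicates reaching it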
MPTP inh – permeability transition pore inhibition | isolated mouse mitochondria, Ca2+ swelling absorbance, 30 min | inhibition, % at 10 µM | hit rate 1.4% among 360,000 | AID 602449;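 active means inhibition of 50% or more, scaled per plate between neutral and stimulator controls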
HSP90 inh – inhibitors of HSP90 luciferase refolding in rabbit reticulocyte lysate; inhibition, % at 5.6 µM; AID 1789; hit rate 0.91% among 290,000; luciferase refolding luminescence, 3 h;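 active means inhibition above the screen-wide mean plus 3 SD, computed separately per campaign, cut at about 16% in these data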;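 further: inhibitors lower the luminescence because luciferase stays unfolded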
MPTP counter – membrane potential counter-screen of mitochondrial pore inhibitors; hit rate 78% among 5,000; inhibition, % at 10 µM; AID 624504; isolated mitochondria, Rhodamine 123 fluorescence; shares compounds with MPTP inh; in the data active means inhibition above about 22%
MPTP abs DR – MPTP inhibition, dose response swelling confirmation. isolated mitochondria swelling, absorbance. IC50, µM. shares compounds with MPTP inh. hit rate 58% among 780. AID 651561; in the data active means IC50 below about 20 µM
MPTP cs DR – MPTP inhibitor counter-screen activity, dose response | IC50, µM | hit rate 49% among 780 | isolated mitochondria counterscreen, fluorescence read-out | shares compounds with MPTP inh; in the data active means IC50 below about 80 µM
Of the large screens only hits and unclear results are named; the others gave an inactive call (follow-up assays come after a bar, where shown). Sampled rows, rich in hits. Any-hit rate of the full collection: about 4.9%.

OC[C@H]1OC(O)[C@H](O)[C@@H]1O (stereo partly specified)	none (no result: HSF1 inh, Platelet DG rel, HSF-1 act, HSP90 inh)
Cc1cccc(C)c1-n1c(C)cc(/C=N/NC(=O)CSc2ncccn2)c1C	MPTP inh 89 | MPTP counter inactive | MPTP abs DR inactive | MPTP cs DR 50
CCOC(=O)c1nn(-c2ccccc2)c(C#N)c1NC(=O)c1nn(CC)cc1Br	none
CC1CCN(CCNC(=O)c2ccc3c(=O)n(Cc4ccc(Cl)cc4)c(=S)[nH]c3c2)CC1	MPTP inh 90 | MPTP counter inactive
N#C/C(=N\Nc1cccc(Cl)c1)C(=O)c1ccccc1	MPTP inh 96 | MPTP counter 80
COc1ccc(/C(C)=N/Nc2ncc(Cl)cc2Cl)c(O)c1	MPTP inh 73 | MPTP counter 73
Cc1cccc(C(=O)NC(=S)NNC(=O)Cc2ccccc2)c1	none
CNC(=S)Nc1ccc([N+](=O)[O-])cc1C	none
O=[N+]([O-])c1cc(S(=O)(=O)Nc2cccc(C(F)(F)F)c2)ccc1-n1nnc2ccccc21	MPTP inh 92.2 | MPTP counter 84.0
N#C/C(=N\Nc1cccc(C(F)(F)F)c1)C(=O)c1csc(-c2cccnc2)n1	MPTP inh 83.5 | MPTP counter 60.7
Cn1c(=O)c(C#N)c(-c2ccc(F)cc2)c2cc(C(=O)c3cc(Cl)cc(Cl)c3O)cnc21	MPTP inh 95 | MPTP counter 60
CCCCNS(=O)(=O)c1ccc(NC(=O)C(Sc2ccccc2)c2ccccc2)cc1 (stereo unspecified)	MPTP inh 76.5 | MPTP counter 67.8
COc1ccc(N(C(=O)c2snc(C(N)=O)c2N)C(C(=O)NC2CCCC2)c2cc(OC)ccc2OC)c(OC)c1 (stereo unspecified)	none
C=CCC(C(=O)Oc1c(C(C)(C)C)cc(C)cc1C(C)(C)C)c1ccccc1 (stereo unspecified)	MPTP inh 55 (no result: HSF1 inh, Platelet DG rel, HSF-1 act, HSP90 inh) | MPTP counter inactive | MPTP abs DR 6.9 | MPTP cs DR inactive
O=C(NC1CCCC1)C(c1cccs1)N(C(=O)c1ccco1)c1ccc2c(c1)OCO2 (stereo unspecified)	none
CC(=O)Oc1c(I)cc(I)cc1C(=O)Nc1ccc(Cl)cc1	MPTP inh 70.5 | MPTP counter 68.9
C[C@@H]1COC(=O)[C@H](Cc2ccc(F)cc2)C/C=C\C[C@@H](CC(=O)N[C@H](CO)Cc2ccccc2)C(=O)N1	none (no result: HSF1 inh, Platelet DG rel, HSF-1 act, HSP90 inh)
O=C(Cn1nc2ccccc2n1)N/N=C/c1cc(Cl)cc([N+](=O)[O-])c1O	none (no result: HSF1 inh, Platelet DG rel, HSF-1 act)
O=C(COC(=O)CNS(=O)(=O)/C=C/c1ccccc1)Nc1cc(S(=O)(=O)N2CCCCC2)ccc1Cl	MPTP inh 70.5 | MPTP counter inactive | MPTP abs DR inactive | MPTP cs DR 10.8
O=C(Cc1cccc2ccccc12)Nc1ccc(OC(F)F)c(Cl)c1	MPTP inh 85 | MPTP counter 90
CC1=CC(C)(C)N=C(Nc2nc(C)c3cc(C)cc(C)c3n2)N1	MPTP inh 94.6 | MPTP counter 101.2
Cc1cccc(C(=O)NC(=S)NNC(=O)c2ccccc2Cl)c1	HSF1 inh -86, MPTP inh 85 | MPTP counter inactive
CCn1c(-c2ccco2)nc2ccccc21	MPTP inh 91.9 | MPTP counter inactive | MPTP abs DR 8.7 | MPTP cs DR inactive
CC(C(=O)Nc1nccs1)c1ccc([N+](=O)[O-])cc1 (stereo unspecified)	none
CCOC(=O)C1=C(C)NC(C)=C(C(=O)OCC)C1C	none
COc1ccc(OC)c(NC(=O)NNS(=O)(=O)c2ccc(C)cc2C)c1	none
Cc1ccc(NC(=O)Nc2cccc([N+](=O)[O-])c2)cc1F	MPTP inh 104.8 | MPTP counter 69.8
Cc1c(NC(=O)CSC(=S)N2CCCC2)c(=O)n(-c2ccccc2)n1C	Platelet DG rel inconclusive (no result: HSP90 inh)
Cc1cc(C)nc(N/N=C/c2ccc(Cl)cc2)n1	none
CC(=O)c1cccc(NC(=S)NC2CCCCCCC2)c1	MPTP inh 50 (no result: HSF1 inh, Platelet DG rel, HSF-1 act) | MPTP counter 99
O=C(CSc1nnc(-c2cccnc2)s1)Nc1ccnc2ccccc12	MPTP inh 104 | MPTP counter 73
O=c1oc2cc(Oc3c([N+](=O)[O-])cc(C(F)(F)F)cc3[N+](=O)[O-])ccc2c2c1CCCC2	MPTP inh 85.5 | MPTP counter 88.6
Cc1ccc(C)n1NC(=O)c1ccccc1O	HSF1 inh -85, MPTP inh 78 | MPTP counter 58
COc1ccc(C(=O)Oc2ccc[nH]c2=O)cc1	none
COc1ccc(C(O)P(=O)(OC(C)C)OC(C)C)c(OC)c1 (stereo unspecified)	none
O=C(N/N=C/c1cc([N+](=O)[O-])ccc1O)c1cc(-c2ccccc2)nc2ccccc12	MPTP inh 98 | MPTP counter 50
COc1ccc(C)c2sc(N(CCCN(C)C)C(=O)CS(=O)(=O)c3ccc(F)cc3)nc12	MPTP inh 85.4 (no result: HSP90 inh) | MPTP counter inactive | MPTP abs DR 5.7 | MPTP cs DR inactive
CCN1CCc2c(sc(NC(=O)C3CCCCC3)c2C(=O)OC)C1	none
CC(C)(C)[C@H]1COC(=O)[C@@H](Cc2ccc(F)cc2)CC/C=C/C[C@@H](CC(=O)N[C@H](CO)Cc2ccccc2)C(=O)N1	none (no result: HSF1 inh, Platelet DG rel, HSF-1 act, HSP90 inh)
CCOC(=O)C1(CCOc2ccccc2)CCN(Cc2ccc(COC)o2)CC1	MPTP inh 61.2 | MPTP counter inactive | MPTP abs DR 19 | MPTP cs DR 36.5
S=C(Nc1ccc(Oc2ccccc2)cc1)NC1CCCC1	MPTP inh 87 | MPTP counter 84
Cc1ccc(C)c(S(=O)(=O)N2CCC3(CC2)OCCO3)c1	none
O=C(Nc1ccc(OC(F)F)c(Cl)c1)C(c1ccccc1)c1ccccc1	MPTP inh 83 | MPTP counter 90
O=C(CN1C(=O)C2CC=CCC2C1=O)Nc1nnc(SCc2ccc(Cl)cc2)s1 (stereo unspecified)	none
CC(CC(=O)N1CCc2ccccc21)n1cccn1 (stereo unspecified)	none
CC(C)(CO)NC(=O)CC1C(=O)NCCN1CC(c1ccccc1)c1ccccc1 (stereo unspecified)	none
CC(/C=C1\SC(=S)N(NS(=O)(=O)c2ccc(C)cc2)C1=O)=C\c1ccccc1	MPTP inh 53.6 | MPTP counter 40.7
Cc1ccc(C2(c3noc(CN4CCC(c5ccncc5)CC4)n3)CCCC2)cc1	MPTP inh 69.3 | MPTP counter 46.4
COc1cc(CNCCc2c[nH]c3ccccc23)ccc1OCc1ccc(F)cc1	MPTP inh 70.3 | MPTP counter inactive
COc1cc(CCC(=O)Nc2ccc(Cl)c(C(F)(F)F)c2)cc(OC)c1OC	none
